# Experimental data taken from PubChem BioAssay (EPA / NIEHS).
# Where “and” joins values, the source holds several entries; their conditions need not be identical. Equal values may be shown once. Inconclusive results are not listed. Calls of active or inactive are those of the source. Rule for the calls: active = hit-call score of the fitted dose curve at least 0.9, where 1 is the maximum; inconclusive = response in the unintended direction; inactive = score below 0.9.
# Target: Androgen Receptor/SRC-1 Co-activator, AR (gene 367) (UniProt P10275)
# Sequence (P10275 whole entry, looked up): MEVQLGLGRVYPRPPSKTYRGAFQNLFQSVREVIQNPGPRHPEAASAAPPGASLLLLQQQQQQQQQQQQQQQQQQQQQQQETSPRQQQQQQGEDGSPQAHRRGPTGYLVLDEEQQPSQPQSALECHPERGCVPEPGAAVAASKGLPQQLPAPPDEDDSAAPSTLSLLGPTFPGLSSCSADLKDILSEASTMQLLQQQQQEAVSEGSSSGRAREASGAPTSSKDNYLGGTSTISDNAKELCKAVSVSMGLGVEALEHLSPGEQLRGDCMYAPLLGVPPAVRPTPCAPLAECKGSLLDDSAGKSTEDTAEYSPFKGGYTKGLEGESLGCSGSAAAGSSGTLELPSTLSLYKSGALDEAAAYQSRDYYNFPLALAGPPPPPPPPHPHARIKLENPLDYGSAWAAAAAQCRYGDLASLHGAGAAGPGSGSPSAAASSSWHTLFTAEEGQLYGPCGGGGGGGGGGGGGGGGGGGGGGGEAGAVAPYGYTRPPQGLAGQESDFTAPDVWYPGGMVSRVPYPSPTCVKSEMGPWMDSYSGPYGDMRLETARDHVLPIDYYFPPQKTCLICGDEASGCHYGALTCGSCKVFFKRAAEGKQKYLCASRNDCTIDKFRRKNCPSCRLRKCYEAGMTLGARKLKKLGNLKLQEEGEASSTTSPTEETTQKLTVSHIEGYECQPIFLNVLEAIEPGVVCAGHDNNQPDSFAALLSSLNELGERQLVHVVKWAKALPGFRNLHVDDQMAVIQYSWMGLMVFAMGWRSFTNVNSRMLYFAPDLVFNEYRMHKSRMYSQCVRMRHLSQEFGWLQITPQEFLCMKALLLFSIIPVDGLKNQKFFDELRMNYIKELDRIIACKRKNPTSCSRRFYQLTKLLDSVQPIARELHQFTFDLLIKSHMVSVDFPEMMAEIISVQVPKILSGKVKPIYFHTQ
# Experiment: OT_AR_ARSRC1_0960: Odyssey Thera (OT) 16-hour HEK293T Protein-Complementation Assay for Androgen Receptor/SRC-1 Co-activator (AID 2283353);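 note: actives raise the signal above DMSO so potency reflects increased AR and SRC-1 complex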
# Summary of the method: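 Stable HEK293T line carries AR and SRC-1 each linked to a Venus fragment; chemicals are applied for 16 h, cells imaged at two wavelengths, and the 488 nm nucleus/cytoplasm ratio is taken as the signal, rising relative to DMSO.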
row,Compound,outcome
1,O=C(N[C@H]1CN2CCC1CC2)c1ccc2c(c1)OCCO2,inactive
2,Cc1cc(Cl)ccc1OCCCC(=O)O,inactive
3,CNC(=O)O/N=C/C(C)(C)S(C)(=O)=O,inactive
4,N#CCC#N,inactive
5,COCCl,inactive
6,C=CC(Cl)CCl (configuration not stated),inactive
7,O=C(NC(=O)c1c(F)cccc1F)Nc1cc(Cl)c(OC(F)(F)C(F)C(F)(F)F)cc1Cl (configuration not stated),inactive
8,O=S1OC[C@@H]2[C@H](CO1)[C@]1(Cl)C(Cl)=C(Cl)[C@@]2(Cl)C1(Cl)Cl (some centres not stated),inactive
9,O=C(O)COc1cc(Cl)c(Cl)cc1Cl,inactive

# Target: Estrogen receptor (Homo sapiens) + Estrogen receptor beta (Homo sapiens) (UniProt P03372+Q92731)
# Sequence (P03372 whole entry, looked up, the tested form may be a part): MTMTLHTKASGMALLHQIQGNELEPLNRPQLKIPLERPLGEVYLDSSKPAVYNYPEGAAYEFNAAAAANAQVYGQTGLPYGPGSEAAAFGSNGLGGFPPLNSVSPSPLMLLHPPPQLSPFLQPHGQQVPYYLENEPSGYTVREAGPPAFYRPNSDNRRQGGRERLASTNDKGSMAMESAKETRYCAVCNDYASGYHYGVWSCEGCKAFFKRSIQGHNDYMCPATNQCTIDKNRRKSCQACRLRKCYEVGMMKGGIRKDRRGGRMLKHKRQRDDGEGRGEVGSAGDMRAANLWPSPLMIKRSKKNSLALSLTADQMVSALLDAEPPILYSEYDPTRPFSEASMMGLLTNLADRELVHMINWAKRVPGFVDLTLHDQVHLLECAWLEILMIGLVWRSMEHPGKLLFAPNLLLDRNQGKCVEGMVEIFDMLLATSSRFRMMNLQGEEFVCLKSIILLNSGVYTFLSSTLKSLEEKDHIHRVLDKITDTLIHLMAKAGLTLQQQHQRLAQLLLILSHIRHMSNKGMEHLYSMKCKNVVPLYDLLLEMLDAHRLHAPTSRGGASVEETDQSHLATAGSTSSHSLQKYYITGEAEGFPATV
# Sequence (Q92731 whole entry, looked up, the tested form may be a part): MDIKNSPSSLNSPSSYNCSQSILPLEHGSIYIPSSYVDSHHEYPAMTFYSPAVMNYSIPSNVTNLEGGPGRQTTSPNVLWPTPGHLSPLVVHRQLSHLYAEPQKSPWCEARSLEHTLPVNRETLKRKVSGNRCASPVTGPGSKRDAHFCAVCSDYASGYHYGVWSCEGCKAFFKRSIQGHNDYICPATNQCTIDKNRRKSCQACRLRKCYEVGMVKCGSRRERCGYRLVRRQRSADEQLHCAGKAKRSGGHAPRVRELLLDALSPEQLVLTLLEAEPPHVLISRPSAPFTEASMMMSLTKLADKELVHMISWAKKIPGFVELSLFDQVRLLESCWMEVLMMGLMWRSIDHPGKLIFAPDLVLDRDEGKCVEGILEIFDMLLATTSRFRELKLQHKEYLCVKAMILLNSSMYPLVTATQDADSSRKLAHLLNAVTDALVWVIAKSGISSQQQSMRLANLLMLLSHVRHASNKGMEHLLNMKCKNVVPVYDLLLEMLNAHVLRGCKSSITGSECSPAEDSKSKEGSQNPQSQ
# Experiment: OT_ER_ERaERb_1440: Odyssey Thera (OT) 24-hour HEK293T Protein-Complementation Assay for Estrogen Receptor-alpha/-beta Homodimer (AID 2283356);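 note: heteromer of ER alpha and ER beta binding domains; hits raise reporter fluorescence and both agonists and antagonists give an increase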
# Summary of the method: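 Readout: mean fluorescence intensity in nucleus (agonists) or nucleus plus cytoplasm (antagonists), read by laser scanning cytometer after 24 h compound exposure of HEK293T cells carrying ERα/ERβ LBD fragment-complementation constructs; DMSO baseline.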
Compound,outcome,AC50
CNC(=O)O/N=C/C(C)(C)S(C)(=O)=O,inactive,–
CCOc1ccc(N)cc1,inactive,–
N#CCC#N,inactive,–
O=CCCl,inactive,–
CCN(CCO)CCO,inactive,–
N#CCCC(Br)(C#N)CBr (configuration not stated),–,11.8 µM (active)
O=C(O)COc1ccc(Cl)cc1,inactive,–
CCCCCCCCCCCCN(C)C,–,73.9 µM (active)
CCCSP(=S)(OCC)Oc1ccc(SC)cc1 (configuration not stated),–,24.1 µM (active)
Cc1cc(Cl)ccc1OC(C)C(=O)O (configuration not stated),inactive,–
O=C(NC(=O)c1c(F)cccc1F)Nc1cc(Cl)c(OC(F)(F)C(F)C(F)(F)F)cc1Cl (configuration not stated),–,50.2 µM (active)
O=C(NC(=O)c1c(F)cccc1F)Nc1ccc(Cl)cc1,inactive,–
CC(C)=CC1C(C(=O)OCc2cccc(Oc3ccccc3)c2)C1(C)C (configuration not stated),inactive,–

# Target: PGR (gene 5241) (UniProt P06401)
# Sequence (P06401 whole entry, looked up): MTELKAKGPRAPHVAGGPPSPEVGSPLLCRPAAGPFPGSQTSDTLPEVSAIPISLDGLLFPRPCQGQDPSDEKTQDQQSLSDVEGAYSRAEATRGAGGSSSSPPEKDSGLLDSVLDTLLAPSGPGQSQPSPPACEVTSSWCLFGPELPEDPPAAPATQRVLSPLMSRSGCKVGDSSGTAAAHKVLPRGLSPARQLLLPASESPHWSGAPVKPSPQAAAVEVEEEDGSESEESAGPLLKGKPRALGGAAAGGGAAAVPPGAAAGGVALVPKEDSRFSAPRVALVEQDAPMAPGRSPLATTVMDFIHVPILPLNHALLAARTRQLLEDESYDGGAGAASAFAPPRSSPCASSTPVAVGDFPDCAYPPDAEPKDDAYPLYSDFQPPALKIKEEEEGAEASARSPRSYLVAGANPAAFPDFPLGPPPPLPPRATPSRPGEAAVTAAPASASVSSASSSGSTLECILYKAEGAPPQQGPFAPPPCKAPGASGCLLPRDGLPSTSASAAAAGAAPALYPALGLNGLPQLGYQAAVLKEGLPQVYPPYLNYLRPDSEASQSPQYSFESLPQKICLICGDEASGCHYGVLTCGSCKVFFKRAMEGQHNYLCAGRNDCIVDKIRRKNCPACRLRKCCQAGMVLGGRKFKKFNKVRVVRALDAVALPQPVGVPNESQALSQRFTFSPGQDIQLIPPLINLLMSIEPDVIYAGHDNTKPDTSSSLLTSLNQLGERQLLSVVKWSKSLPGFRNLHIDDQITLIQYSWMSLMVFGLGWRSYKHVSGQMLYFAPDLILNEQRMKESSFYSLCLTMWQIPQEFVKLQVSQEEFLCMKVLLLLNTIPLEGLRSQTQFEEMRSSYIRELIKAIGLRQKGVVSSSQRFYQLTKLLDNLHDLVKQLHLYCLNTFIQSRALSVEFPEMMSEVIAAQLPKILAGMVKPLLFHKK
# Experiment: NVS_NR_hPR: NovaScreen (NVS) Nuclear Receptor Binding Assay for human Progestron Receptor (PR) (AID 2283360);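 note: active means loss of bound radioligand signal versus DMSO baseline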
# Summary of the method: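 T47D-derived receptor preparation, cell-free, with tritiated or iodinated radioligand displacement measured by scintillation 18 h post-dosing. Single 25 uM duplicate screen, then concentration series; signal loss relative to DMSO.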
row,Compound,outcome
1,O=C(O)C1(c2ccc3c(c2)OC[C@H](Cc2ccc(-c4ccccc4)cc2)[C@H]3O)CCCC1,inactive
2,O=C(N[C@H]1CN2CCC1CC2)c1ccc2c(c1)OCCO2,inactive
3,Clc1cccc(Cl)c1Cl,inactive
4,C[C@]12CC[C@@H](O)C[C@@H]1CC[C@@H]1[C@@H]2CC[C@]2(C)C(=O)CC[C@@H]12,inactive

# Target: human Thyroid Receptor Alpha (TRa), THRA (gene 7067) (UniProt P10827)
# Sequence (P10827 whole entry, looked up): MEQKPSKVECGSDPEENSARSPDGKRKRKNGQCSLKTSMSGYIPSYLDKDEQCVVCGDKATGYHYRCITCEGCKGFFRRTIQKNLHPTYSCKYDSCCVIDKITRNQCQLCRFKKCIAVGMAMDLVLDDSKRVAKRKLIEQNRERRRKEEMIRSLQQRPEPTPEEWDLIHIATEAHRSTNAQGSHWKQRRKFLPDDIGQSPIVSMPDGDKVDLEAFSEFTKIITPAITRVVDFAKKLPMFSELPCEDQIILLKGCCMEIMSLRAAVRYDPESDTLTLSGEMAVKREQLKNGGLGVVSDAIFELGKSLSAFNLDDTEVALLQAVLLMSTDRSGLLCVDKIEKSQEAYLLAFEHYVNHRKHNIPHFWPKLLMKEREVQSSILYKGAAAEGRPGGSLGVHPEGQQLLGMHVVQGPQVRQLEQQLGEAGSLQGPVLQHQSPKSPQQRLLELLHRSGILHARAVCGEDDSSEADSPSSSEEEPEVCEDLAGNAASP
# Experiment: NVS_NR_hTRa_Antagonist: NovaScreen (NVS) Nuclear Receptor Binding Assay for human Thyroid Receptor Alpha Antagonism (TRa) (AID 2283362);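 note: activity is loss of signal relative to DMSO baseline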
# Summary of the method: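 AlphaLISA chemiluminescent immunoassay readout, taken 1 h post-dosing in a cell-free system with extracted protein. Activity was scored as signal loss against DMSO negative control, from duplicate single-concentration (25 uM) testing followed by concentration-response follow-up.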
Compound,AC50,outcome
Nc1ccc(N)cc1,31.7 µM (active),–
CCOc1cc(C=O)ccc1O,–,inactive
Nc1ncn[nH]1,–,inactive

# Target: Glucocorticoid receptor (Homo sapiens) (UniProt P04150)
# Sequence (P04150 whole entry, looked up): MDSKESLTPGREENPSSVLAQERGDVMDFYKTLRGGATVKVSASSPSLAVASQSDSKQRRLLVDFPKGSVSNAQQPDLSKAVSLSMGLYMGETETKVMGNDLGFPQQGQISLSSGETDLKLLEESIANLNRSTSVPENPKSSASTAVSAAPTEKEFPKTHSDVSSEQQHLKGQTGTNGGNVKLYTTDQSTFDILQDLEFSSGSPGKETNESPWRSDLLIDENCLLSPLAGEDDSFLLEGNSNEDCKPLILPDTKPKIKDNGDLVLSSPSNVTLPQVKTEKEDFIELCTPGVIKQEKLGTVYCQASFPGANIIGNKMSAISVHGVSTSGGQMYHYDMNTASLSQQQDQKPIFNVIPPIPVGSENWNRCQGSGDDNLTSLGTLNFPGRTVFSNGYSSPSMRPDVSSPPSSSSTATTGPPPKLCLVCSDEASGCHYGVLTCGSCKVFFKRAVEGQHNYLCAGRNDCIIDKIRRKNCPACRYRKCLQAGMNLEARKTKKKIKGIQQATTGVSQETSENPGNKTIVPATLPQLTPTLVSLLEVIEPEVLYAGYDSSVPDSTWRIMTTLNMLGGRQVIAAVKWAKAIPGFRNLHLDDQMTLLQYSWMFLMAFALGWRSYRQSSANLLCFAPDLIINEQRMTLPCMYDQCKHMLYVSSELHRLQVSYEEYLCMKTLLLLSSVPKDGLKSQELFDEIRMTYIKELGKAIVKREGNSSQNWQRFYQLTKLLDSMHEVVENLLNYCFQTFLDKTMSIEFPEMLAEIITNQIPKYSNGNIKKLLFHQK
# Experiment: NVS_NR_hGR: NovaScreen (NVS) Nuclear Receptor Binding Assay for human Glucocorticoid Receptor (GR) (AID 2283363);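 for AC50: activity is loss of specific radioligand binding signal relative to DMSO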
# Summary of the method: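 Single-readout cell-free binding: radioligand plus extracted receptor, 16-hour dosing, filter radiodetection; 25 uM duplicate primary, concentration series secondary.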
Compound,outcome,AC50
CC(C=O)Cc1ccc2c(c1)OCO2 (configuration not stated),inactive,–
Cc1ccc2nc3sc(=O)sc3nc2c1,–,1.64 µM (active)
CCCCCCCCCCCCOS(=O)(=O)O,–,11.6 µM (active) and 12.7 µM (active)
